“And” between values parts separate entries of the source, which are not always exact repeats. Identical values can stand only once. Counter-ions that a name gives are not always drawn.
Key:
Test in all cases: cell viability relative to vehicle control; higher = less cytotoxic
Details in all cases: 10 µM
[1] = tested on: K562
Summary of the method: (§1)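 Screening covered the Selleck bioactive, kinase and epigenetic probe libraries, less identity-inconsistent compounds, on CRISPR-edited mutant clones and isogenic wild-type clones of four leukaemia lines. Cells, at 2000 per well in 50 µL medium, received a single 10 µM acoustically dispensed dose. After 48 h the supernatant was removed and CellTiter-Glo luminescence was read. Viability was analysed in Genedata Screener as percent of the on-plate vehicle control.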

[2] = tested on: MARIMO
Summary of the method: as §1

[3] = tested on: MOLM14
Summary of the method: as §1

[4] = tested on: OCI-AML2
Summary of the method: as §1

| Structure (SMILES) | cell viability ([1]; SRSF2 genotype: SRSF2 P95H/wt) | cell viability ([1]; SRSF2 genotype: SRSF2 wt/wt) | cell viability ([2]; SRSF2 genotype: SRSF2 P95H/wt) | cell viability ([2]; SRSF2 genotype: SRSF2 wt/wt) | cell viability ([3]; SRSF2 genotype: SRSF2 P95H/wt) | cell viability ([3]; SRSF2 genotype: SRSF2 wt/wt) | cell viability ([4]; SRSF2 genotype: P95H/wt) | cell viability ([4]; SRSF2 genotype: wt/wt) |
| --- | --- | --- | --- | --- | --- | --- | --- | --- |
| C=CC(=O)Nc1cccc(C)c1Nc1ncc2cc(-c3c(Cl)c(OC)cc(OC)c3Cl)ccc2n1 | 29.7% and 25.7% | 35.1% | 47.6% | 55.7% | 6.84% | 4.93% | 6.53% | 11.9% |
| CCC1=C(C)CN(C(=O)NCCc2ccc(S(=O)(=O)NC(=O)N[C@H]3CC[C@H](C)CC3)cc2)C1=O [Glimepiride] | 101% and 82.6% | 93.7% | 91.7% | 116% | 94.6% | 92.4% | 97.3% | 105% |
| Cc1nccn1CC1CCc2c(c3ccccc3n2C)C1=O (configuration not stated) [Ondansetron Hydrochloride Dihydrate] | 95.8% and 94.2% | 91.5% | 95.9% | 108% | 97.4% | 97.4% | 88.6% | 99.1% |
| CN[C@@H](C)C(=O)N[C@H]1CN(C(=O)CC(C)C)CC[C@H]2CC[C@@H](C(=O)NC(c3ccccc3)c3ccccc3)N2C1=O | 69.6% and 74.7% | 72.8% | 64.5% | 46.6% | 0.57% | 0.76% | 60.2% | 39.2% |
| Cc1cc(Cn2cnc3c2CC(C(=O)O)N(C(=O)C(c2ccccc2)c2ccccc2)C3)ccc1N(C)C (configuration not stated) | 100% and 97.2% | 99.5% | 102% | 101% | 94.9% | 97.2% | 100% | 117% |
| CN[C@@H](C)C(=O)N[C@H](C(=O)N1CCC[C@H]1C(=O)N[C@H](C(=O)NCCCCCCNC(=O)[C@@H](NC(=O)[C@@H]1CCCN1C(=O)[C@@H](NC(=O)[C@H](C)NC)C1CCCCC1)C(c1ccccc1)c1ccccc1)C(c1ccccc1)c1ccccc1)C1CCCCC1 | 0.93% and 3.98% | 3.06% | 29.5% | 8.11% | 0.7% | 0.53% | 4.1% | 9.14% |
| CN1CC(=O)N2[C@H](c3ccc4c(c3)OCO4)c3[nH]c4ccccc4c3C[C@@H]2C1=O [Tadalafil (Cialis)] | 101% and 99.7% | 106% | 98.5% | 105% | 97.3% | 99.8% | 103% | 108% |
| COc1cc(F)c(F)c(Nc2ccc(I)cc2F)c1NS(=O)(=O)C1(C[C@H](O)CO)CC1 [Refametinib (RDEA119, Bay 86-9766)] | 53.8% and 59.1% | 62.1% | 31.8% | 33% | 30.7% | 22.7% | 35.4% | 35.1% |
| CN(C)CCC(c1ccc(Br)cc1)c1ccccn1 (configuration not stated) [Brompheniramine hydrogen maleate] | 95.3% and 97.4% | 91.3% | 86.2% | 90.7% | 101% | 98.8% | 112% | 109% |
| CC(=O)c1cc([N+](=O)[O-])c(Sc2ccc(F)cc2F)s1 | 69% and 79.6% | 71% | 57.1% | 54.2% | 13.7% | 12.3% | 76.6% | 35.3% |
| Cc1ccccc1C(=O)Nc1ccc(C(=O)N2CCCC(O)c3cc(Cl)ccc32)c(C)c1 (configuration not stated) | 89.3% and 84.8% | 85.7% | 80.7% | 99.9% | 84.2% | 91.7% | 91.6% | 83% |
| CCCc1nn(C)c2c(=O)[nH]c(-c3cc(S(=O)(=O)N4CCN(C)CC4)ccc3OCC)nc12 [Sildenafil citrate] | 100% and 106% | 103% | 106% | 108% | 108% | 111% | 118% | 109% |
| C=C(C)C1CC=C(C=NO)CC1 (configuration not stated) [Perillartine] | 100% | 98.3% | 104% | 105% | 93% | 99.8% | 100% | 112% |
| COC(=O)c1ccc2c(C(=Nc3ccc(N(C)C(=O)CN4CCN(C)CC4)cc3)c3ccccc3)c(O)[nH]c2c1 [Nintedanib (BIBF 1120)] | 1.02% and 0.94% | 2.25% | 39% | 34.4% | 2.6% | 4.94% | 0.94% | 5.1% |
| CC1(C)CC(=O)c2c(C(F)(F)F)nn(-c3ccc(C(N)=O)c(N[C@H]4CC[C@H](OC(=O)CN)CC4)c3)c2C1 | 21.8% and 27.1% | 25.3% | 29.4% | 24.4% | 2.89% | 4.44% | 14.6% | 22.1% |
| CC(C)C1=CC2=CC[C@@H]3[C@](C)(CCC[C@@]3(C)C(=O)O)[C@H]2CC1 [Abietic Acid] | 113% and 104% | 98.8% | 105% | 115% | 99.5% | 105% | 90.9% | 95.5% |
| CC(C)=CCC[C@](C)(O[C@@H]1O[C@H](CO)[C@@H](O)[C@H](O)[C@H]1O)[C@H]1CC[C@]2(C)[C@@H]1[C@H](O)C[C@@H]1[C@@]3(C)CC[C@H](O)C(C)(C)[C@@H]3[C@@H](O[C@@H]3O[C@H](CO)[C@@H](O)[C@H](O)[C@H]3O)C[C@]12C [Ginsenoside Rg1] | 95.2% and 91.8% | 101% | 96.7% | 94.4% | 97.5% | 98.4% | 99.5% | 104% |
| CCCNCC(O)COc1ccccc1C(=O)CCc1ccccc1 (configuration not stated) [Propafenone HCl] | 78.7% and 84.2% | 79.2% | 66.1% | 70.5% | 73.2% | 81.2% | 68.3% | 68% |
| CCCC1CC(C(=O)NC(C(C)Cl)C2OC(SC)C(O)C(O)C2O)N(C)C1 (configuration not stated) [Clindamycin alcoholate] | 104% and 98% | 102% | 98.5% | 107% | 103% | 108% | 107% | 98.6% |
| COC(=O)[C@@H]1CC2=CC(=O)CC[C@]2(C)[C@@]23O[C@@H]2C[C@@]2(C)[C@@H](CC[C@@]24CCC(=O)O4)[C@H]13 [Eplerenone] | 98.4% and 103% | 103% | 98% | 103% | 107% | 95.6% | 100% | 101% |

| Structure (SMILES) | cell viability ([1]; SRSF2 genotype: SRSF2 P95H/wt) | cell viability ([1]; SRSF2 genotype: SRSF2 wt/wt) | cell viability ([2]; SRSF2 genotype: SRSF2 P95H/wt) | cell viability ([2]; SRSF2 genotype: SRSF2 wt/wt) | cell viability ([3]; SRSF2 genotype: SRSF2 P95H/wt) | cell viability ([3]; SRSF2 genotype: SRSF2 wt/wt) | cell viability ([4]; SRSF2 genotype: P95H/wt) | cell viability ([4]; SRSF2 genotype: wt/wt) |
| --- | --- | --- | --- | --- | --- | --- | --- | --- |
| Cn1cnc(-c2cc3nccc(Oc4ccc(NC(=S)NC(=O)Cc5ccccc5)cc4F)c3s2)c1 | 80.4% and 84.1% | 71.9% | 87.8% | 105% | 23.3% | 15.3% | 49.2% | 58.8% |
| Cc1cc(C)c(CNC(=O)c2cc(-c3ccc(CN4CCOCC4)cc3)cc3c2cnn3C2CCCC2)c(=O)[nH]1 | 105% and 117% | 120% | 113% | 111% | 104% | 107% | 111% | 106% |
| O=C(/C=C\n1cnc(-c2cc(C(F)(F)F)cc(C(F)(F)F)c2)n1)NNc1ccccn1 [Verdinexor (KPT-335)] | 11.8% and 21.6% | 14.7% | 24.4% | 22.1% | 2.16% | 1.01% | 4.7% | 9.56% |
| O=C(Nc1cc(Cl)cc(Cl)c1O)c1c(O)c(Cl)cc(Cl)c1Cl [Oxyclozanide] | 96% and 91.7% | 97.8% | 97.2% | 108% | 99.1% | 103% | 102% | 99.9% |
| CNCCC(Oc1ccc(C(F)(F)F)cc1)c1ccccc1 (configuration not stated) [Fluoxetine HCl] | 75.2% and 82.5% | 88.8% | 63.5% | 75.2% | 68.8% | 81.6% | 63.1% | 74.1% |
| O=C(NOCCO)c1ccc2cncn2c1Nc1ccc(I)cc1F | 78.1% and 89.5% | 80.8% | 41.2% | 37% | 43.5% | 27% | 39.1% | 40.2% |
| CO[C@H]1/C=C/O[C@@]2(C)Oc3c(C)c(O)c4c(O)c(cc(O)c4c3C2=O)NC(=O)/C(C)=C\C=C\[C@H](C)[C@H](O)[C@@H](C)[C@@H](O)[C@@H](C)[C@H](OC(C)=O)[C@@H]1C [Rifamycin sodium salt] | 35.1% and 16.3% | 13% | 4.5% | 7.05% | 0.49% | 0.44% | 0.38% | 0.42% |
| CCOc1ccc2ccccc2c1C(=O)N[C@@H]1C(=O)N2[C@@H]1SC(C)(C)[C@@H]2C(=O)O [Nafcillin Sodium] | 106% | 101% | 104% | 115% | 101% | 108% | 98% | 107% |
| COc1cc(/C=C/C(=O)OC[C@H]2O[C@H](O[C@]3(CO)O[C@H](CO)[C@@H](O)[C@@H]3OC(=O)/C=C/c3cc(OC)c(O)c(OC)c3)[C@H](O)[C@@H](O)[C@@H]2O)cc(OC)c1O [3,6'-Disinapoyl sucrose] | 106% and 103% | 101% | 106% | 109% | 112% | 105% | 102% | 105% |
| O=S(=O)(O)CCS [Mesna (Uromitexan, Mesnex)] | 107% and 96% | 103% | 94.2% | 110% | 104% | 100% | 92% | 104% |
| CC(C)n1ncnc1-c1cn2c(n1)-c1ccc(O[C@@H](C)C(N)=O)cc1OCC2 | 103% and 99.5% | 105% | 48.3% | 46.3% | 50.9% | 62.9% | 18.5% | 34.3% |
| O=C1C(=O)c2ccccc2C(O)=C1C1CCC(c2ccc(Cl)cc2)CC1 (configuration not stated) [Atovaquone (Atavaquone)] | 87.9% and 81.8% | 79.7% | 87.9% | 95.8% | 84.7% | 88.7% | 84.8% | 90.1% |
| CC1=C(/C=C/C(C)=C/C=C/C(C)=C/C=C/C=C(C)/C=C/C=C(C)/C=C/C2=C(C)CCCC2(C)C)C(C)(C)CCC1 [Beta Carotene] | 100% and 103% | 92% | 93.3% | 101% | 93.8% | 98% | 98.3% | 105% |
| COc1cc2ncnc(Nc3cccc(Cl)c3)c2cc1OC [AG-1478 (Tyrphostin AG-1478)] | 75% and 83.2% | 76.4% | 81.7% | 90% | 59.7% | 67.6% | 58% | 62.2% |
| NS(=O)(=O)c1ccc(NC(=S)N2CCN(CC=Cc3ccccc3)CC2)cc1 | 85.3% and 88.8% | 93.5% | 83.5% | 76.7% | 95.3% | 99.2% | 64.5% | 76.5% |
| CC(=O)Oc1ccc(C(=C2CCCCC2)c2ccc(OC(C)=O)cc2)cc1 [Cyclofenil] | 98% and 94.2% | 98.5% | 96.8% | 95.8% | 94.3% | 102% | 96.8% | 96.9% |
| C[C@H](C[C@H](O)[C@H]1OC1(C)C)C1=C2C[C@H](O)[C@H]3[C@@]4(C)CCC(=O)C(C)(C)[C@@H]4CC[C@]3(C)[C@@]2(C)CC1 [Alisol B] | 81.2% and 83.7% | 78.7% | 70.8% | 48.2% | 86.7% | 87.4% | 70.3% | 72.7% |
| CC[C@@]1(O)C(=O)OCc2c1cc1n(c2=O)Cc2cc3cc(O)ccc3nc2-1 [Hydroxy Camptothecine] | 10.4% and 26.6% | 9.83% | 4.88% | 4.13% | 0.53% | 0.32% | 0.49% | 2.23% |
| O=C(O)CC(O)(CC(=O)OCc1ccc(O[C@@H]2O[C@H](CO)[C@@H](O)[C@H](O)[C@H]2O)cc1)C(=O)OCc1ccc(O[C@@H]2O[C@H](CO)[C@@H](O)[C@H](O)[C@H]2O)cc1 (some centres not stated) [Parishin B] | 106% and 105% | 109% | 103% | 98.4% | 113% | 105% | 99.6% | 100% |
